These results are taken from PubChem BioAssay (NCI).

SMILES strings stand for the structures. This is part of a sample that, as a whole, favours compounds with a hit. Of some 83,000 tested, about 20% had one in any assay.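 Testing used 96-well plates and a 48-hour single-concentration exposure. Example: -40 means 40% of the starting cells died.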 Active and inactive are the calls of the source. The calls were made as follows: active = growth percent below 10; inactive = the rest.

For this test, the system named is MDA-MB-468 breast. As to the kind of experiment: NCI-60 one-dose screen, 48 h (100 = growth as untreated, 0 = no growth, -100 = all killed). To be noted: 10 µM unless noted.
As for `COc1cc2c(cc1-c1c(C)noc1C)ncc1nc(C3CC3)n([C@H](C)COC(F)F)c12`, the growth was 46% (inactive).
Turning to `CCCCOc1ccc(NC(=O)Nc2nnc(C)s2)cc1`, the growth is 103% (inactive).
`Cc1cc(C)cc(NC(=O)Cn2nncc2CN2C(=O)CSC2=O)c1`: the growth was 97% (inactive).
Then `CCNCCCn1c2c(c3cc(OC)c(OC)cc3c1=O)C(=O)c1cc(OC)cnc1-2`, with 5.95% (active); and `COc1cc2c(c(OC)c1OC)CCC(c1cccc(NC(=O)c3ccc(Br)cc3)c1)O2` (stereo unspecified), with 35.8% (inactive); and `COc1ccc2c(c1)sc1nc(-c3ccccc3)c(-c3cccnc3)n12`, with 90.1% (inactive).
Then `Nc1cc2nc3ccccc3sc-2cc1=O`, with 72.9% (inactive).
The same measure for `O=C(N=Nc1c(O)[nH]c2ccccc12)c1oc2ccccc2c1CN1CCN(c2ccccc2)CC1`: -46% (active); for `O=S(=O)(c1cccc(NC2=Nc3cccc4cccc2c34)c1)N1CCCC1`: 36.4% (inactive); for `COc1ccc(/C=C\c2cc(OC)c(OC)c(OC)c2)c(NS(=O)(=O)c2ccc(C(C)(C)C)cc2)c1O`: 38.9% (inactive).
Consider `CN(C)CCCN(CCC1CCCCC1)CCC1CCCCC1`, for which the growth was -35.4% (active).
Then `CCOC(=O)Nc1ccc2c(c1)/C(=N\NC(=S)NC)c1ccccc1-2`, with 86.8% (inactive).
The same measure for `NNC(=O)Cc1ccccc1`: 92.3% (inactive); for `Oc1ccc(Cl)cc1/C=N\NC(=S)N/N=C/c1cc(Cl)ccc1O`: 1.29% (active); for `O=C(Nc1ccc(Cl)cc1)c1cc2c(cc1O)[nH]c1ccccc12`: -17.6% (active).
Then `CCC12CCC3c4ccc(O)cc4CCC3C1CC(O)C2O` (stereo unspecified), with 58.4% (inactive).
